Potency data for 30 compounds are collected here from PubChem BioAssay (NCATS).

The structures appear in SMILES notation. Results filed as inconclusive are left out. The source made the active and inactive calls. The call rests on the fitted dose curve; in most records, active means well fitted curve in the direction sought with a large enough effect; inconclusive means small, poorly fitted or top-dose-only effect, or another doubt; inactive means no such curve, though single readings can be large; an effect the other way counts as inactive or inconclusive.

The nature of test [1]: qHTS of pediatric cancer cell lines to identify multiple opportunities for drug repurposing: Primary screen for LAN-5 cells (AID 1347100). Further: potency means the concentration at half of the fitted maximal effect. The essentials:
(§1)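 Cells (500-1,000/well) in growth media were settled 5 h at 37 degrees C, then given compounds for 48 h. Viability was read as CellTiter-Glo luminescence. Primary runs used MIPE at 11 points (0.78 nM-46 µM) and NPC at 8 points (0.59 nM-46 µM); follow-ups used 11 points.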
(In general: Quantitative high-throughput screening tests each substance at several concentrations.)

Test [2] in a line: qHTS of pediatric cancer cell lines to identify multiple opportunities for drug repurposing: Primary screen for BT-12 cells (AID 1347101). Further: nearly all actives have a fitted effect of over 25% in size. Further: potency means the concentration at half of the fitted maximal effect. The essentials: (§2)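 Cells (500-1,000/well) rested 5 h, then received compounds for 48 h; metabolically active cells were measured by CellTiter-Glo luminescence. Final concentrations spanned up to 46 µM (MIPE, 11-point) or 0.59 nM-46 µM (NPC, 8-point) in primary screens, 11-point in follow-ups.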

Test [3] can be described thus: qHTS of pediatric cancer cell lines to identify multiple opportunities for drug repurposing: Primary screen for Rh18 cells (AID 1347102). Further: nearly all actives have a fitted effect of over 65% in size. The procedure, abridged: as §1
A short description of test [4]: qHTS of pediatric cancer cell lines to identify multiple opportunities for drug repurposing: Primary screen for OHS-50 cells (AID 1347103). Further: nearly all actives have a fitted effect of over 40% in size. Further: potency means the concentration at half of the fitted maximal effect. The essentials: as §2
Test [5] can be described thus: qHTS of pediatric cancer cell lines to identify multiple opportunities for drug repurposing: Primary screen for MG 63 (6-TG R) cells (AID 1347105). Further: nearly all actives have a fitted effect of over 50% in size. Further: potency means the concentration at half of the fitted maximal effect. The essentials:
(§3)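 CRCs from 8- or 11-point titrations (lowest final 0.59 nM NPC, 0.78 nM MIPE). Cell viability: CellTiter-Glo after 48 h incubation, 15 min room-temperature development, luminescence imaging.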

The nature of test [6]: qHTS of pediatric cancer cell lines to identify multiple opportunities for drug repurposing: Primary screen for Rh30 cells (AID 1347107). Further: nearly all actives have a fitted effect of over 75% in size. Further: potency means the concentration at half of the fitted maximal effect. The essentials: as §1
Test [7] in a line: qHTS of pediatric cancer cell lines to identify multiple opportunities for drug repurposing: Primary screen for RD cells (AID 1347104). Further: nearly all actives have a fitted effect of over 55% in size. Further: potency means the concentration at half of the fitted maximal effect. The procedure, abridged:
as §3

Test [8] in a line: qHTS of pediatric cancer cell lines to identify multiple opportunities for drug repurposing: Primary screen for control Hh wild type fibroblast cells (AID 1347106). Further: nearly all actives have a fitted effect of over 55% in size. Further: potency means the concentration at half of the fitted maximal effect. The procedure, abridged: as §1

As for `CCCCCCCCCCCC1=C(O)C(=O)C=C(O)C1=O`, the Potency is 0.0166 µM (active) in test [1], 0.0432 µM (active) in test [2], 0.0193 µM (active) in test [4] and 2.96 µM (active) in test [5]. Besides, the Potency result in test [3] and in test [6] was “inactive” throughout.

Take `C=C1C(=O)OC2C=C(C)CCC=C(C)CCC12` (configuration not stated): in test [1], the Potency was 23.5 µM (active). In addition, the Potency entry in test [3], in test [4] and in test [5] was “inactive” throughout.

In the case of `CN1[C@@H]2CCC[C@@H]1CC(NC(=O)c1nn(C)c3ccccc13)C2` (some centres not stated), the Potency entry in test [1], in test [2], in test [3], in test [4], in test [7] and in test [5] was “inactive” in each case. Moreover, the Potency entry in test [8] and in test [6] was “inactive” each time.

As to `Clc1ccc(-c2nc3sccn3c2C=NOCc2ccc(Cl)c(Cl)c2)cc1`, the Potency entry in test [1], in test [2], in test [3], in test [4], in test [7] and in test [6] was “inactive” in each case.

With `Oc1ccc(C2CCN(c3ccnc4ccccc34)CC2)cc1O`, the Potency in test [1] is 18.7 µM (active); in test [2], 7.69 µM (active); in test [4] it was 17.2 µM (active). In addition, the Potency entry in test [3] and in test [5] was “inactive” in each case.

With `COc1cccc2c1CCCC2CCCN1CCN(C2CCCCC2)CC1` (configuration not stated), the Potency in test [1] is 26.4 µM (active); in test [2], 24.3 µM (active); in test [4], 19.3 µM (active); in test [7], 26.4 µM (active). Further, the Potency entry in test [5] and in test [8] was “inactive” in each case.

As for `Cc1ccn(-c2ccc(-c3ncco3)cc2)c(=O)c1-c1ccc2nc(N)ncc2c1`, the Potency entry in test [1], in test [8] and in test [6] was “inactive” throughout. In test [4], the Potency was 2.73 µM (active).

In the case of `O=C(Nc1c(Cl)cncc1Cl)c1ccc(OC(F)F)c(OCC2CC2)c1`, the Potency result in test [1], in test [2], in test [3], in test [4], in test [7] and in test [5] was “inactive” in each case. The Potency result in test [8] and in test [6] was “inactive” throughout.

For `c1cc(-c2sc(-c3ccncc3)c(-c3ccncc3)c2-c2ccncc2)ccn1`, the Potency entry in test [1], in test [2], in test [3], in test [5], in test [8] and in test [6] was “inactive” each time.

In the case of `O=C1NC(=O)C(=Cc2cccc(C(F)(F)F)c2)S1`, the Potency entry in test [1], in test [3], in test [7] and in test [5] was “inactive” throughout.

For the compound `O=C(CCN1CCN(C(=O)OCc2cc(Cl)cc(Cl)c2)CC1)c1ccc2[nH]c(=O)oc2c1`, the Potency entry in test [1], in test [3], in test [4], in test [7], in test [5] and in test [8] was “inactive” throughout. The Potency entry in test [6] was “inactive”.

As for `O=c1[nH]cnc2c1ncn2[C@H]1CC[C@@H](CO)O1`, the Potency result in test [1], in test [2], in test [3], in test [4], in test [7] and in test [5] was “inactive” throughout. The Potency result in test [8] and in test [6] was “inactive” throughout.

Regarding `NC(=O)c1cnc(-c2ccc(C3(N)CCC3)cc2)c(-c2ccccc2)c1`, the Potency result in test [3], in test [8] and in test [6] was “inactive” in each case. In test [4], the Potency was 2.73 µM (active).

For the compound `CCCCCNC(=O)N1CCC(CN(Cc2ccc(Cl)cc2)Cc2ccc([N+](=O)[O-])s2)C1` (configuration not stated), the Potency in test [4] is 24.3 µM (active); in test [7], 29.6 µM (active). In test [8], the Potency entry was “inactive”.

For the compound `Nc1ncnc2c1nc(Cl)n2[C@@H]1O[C@H](CO)[C@@H](O)[C@@H]1O`, the Potency result in test [2] was “inactive”. For the same compound, the Potency was 15.3 µM (active) in test [4], 29.6 µM (active) in test [7], 29.6 µM (active) in test [5] and 23.5 µM (active) in test [8].

Consider `COc1ccc(C2Sc3ccccc3N(CCN(C)C)C(=O)C2OC(C)=O)cc1` (configuration not stated), for which the Potency entry in test [2], in test [3], in test [4], in test [7], in test [5] and in test [8] was “inactive” throughout. The Potency result in test [6] was “inactive”.

Consider `COC(=O)C1=CO[C@@H](O)[C@@H]2C(CO)=CC[C@@H]12`, for which, in test [1], the Potency was 20.9 µM (active). Further, the Potency result in test [7], in test [8] and in test [6] was “inactive” in each case.

Turning to `N[C@H](CSC(c1ccccc1)(c1ccccc1)c1ccccc1)C(=O)O`, the Potency in test [2] is 27.3 µM (active); in test [4] it was 6.11 µM (active). The Potency entry in test [3], in test [5], in test [8] and in test [6] was “inactive” each time.

Take `CC[C@H]1OC(=O)[C@H](C)C(=O)[C@H](C)[C@@H](O[C@H]2O[C@H](C)C[C@H](N(C)C)[C@@H]2O)[C@](C)(OC)C[C@@H](C)C(=O)[C@H](C)[C@H]2N(CCCCn3cnc(-c4cccnc4)c3)C(=O)O[C@]12C`: the Potency result in test [4] is “inactive”.

Turning to `O=C(NCc1ccncc1)C12C[C@H]3C[C@@H](C1)CC(c1ccc(Cl)cc1)(C3)C2`, the Potency entry in test [3] and in test [8] was “inactive” throughout. Besides, the Potency in test [4] is 19.3 µM (active); in test [7], 10.5 µM (active).

`CC[C@]1(O)C[C@@H]2CN(CCc3c([nH]c4ccccc34)[C@@](C(=O)OC)(c3cc4c(cc3OC)N(C=O)[C@@H]3C45CCN4CC=C[C@](CC)([C@H]45)[C@@H](OC(C)=O)[C@]3(O)C(=O)OC)C2)C1` (some centres not stated): the Potency entry in test [1], in test [5], in test [8] and in test [6] was “inactive” throughout.

Consider `c1ccc2c(-c3cnn4cc(-c5ccc(N6CCNCC6)cc5)cnc34)ccnc2c1`, for which the figures for the Potency in test [2], in test [8] and in test [6] were 27.3 µM (active), 4.69 µM (active) and 18.7 µM (active), respectively.

Consider `CCn1c(C(=O)N(C2CC2)C2CC2)cc2c3c(ncn3C)c(Nc3cc(C)n(C)n3)nc21`, for which the Potency result in test [2], in test [7], in test [5] and in test [8] was “inactive” in each case.

`CC(C)[C@H](CO)Nc1nc(Nc2ccc(C(=O)O)c(Cl)c2)c2ncn(C(C)C)c2n1`: the Potency result in test [3], in test [5] and in test [6] was “inactive” throughout.

Regarding `O=C(Nc1cccc(Br)c1)c1cccc(S(=O)(=O)N2CCCCCC2)c1`, the Potency in test [4] was 19.3 µM (active).

In the case of `COc1ccc2c(Oc3ccc(NC(=O)c4c(C)n(CC(C)(C)O)n(-c5ccccc5)c4=O)cc3F)ccnc2c1`, the Potency in test [4] was 21.7 µM (active). For the same compound, in test [8], the Potency result was “inactive”.

In the case of `O=C1Nc2ccc(Cl)cc2C(C#CC2CC2)(C(F)(F)F)O1` (configuration not stated), the Potency result in test [3], in test [8] and in test [6] was “inactive” each time. The Potency was 21.7 µM (active) in test [4] and 41.8 µM (active) in test [7].

For the compound `CC/C(=C(\c1ccccc1)c1ccc(OCCN(C)C)cc1)c1ccccc1`, the Potency in test [2] is 27.6 µM (active); in test [4], 17.4 µM (active). In addition, the Potency entry in test [5], in test [8] and in test [6] was “inactive” in each case.

With `CC1=C(/C=C/C(C)=C/C=C/C(C)=C/C(=O)Nc2ccc(O)cc2)C(C)(C)CCC1`, the figures for the Potency in test [2] and in test [7] were 7.77 µM (active) and 26.6 µM (active), respectively. Further, the Potency result in test [8] is “inactive”.

Take `Clc1cc(Cl)cc(CNc2ncncc2-c2ccc3c(c2)OCO3)c1`: the Potency result in test [6] was “inactive”.
